Screens (PubChem BioAssay)
Autofluor 339 – intrinsic fluorescence of library compounds, ex339/em460 – biochemical, MLSMR library, data from DPM-DC assay, artefact control, profiling panel; fluorescence fold increase at 10 µM; compound autofluorescence, ex339/em460 nm, NADH buffer; active compounds read high; 1 = no-compound wells, NADH background; 5.5% of 65,000 active;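 active = at 10 µM, mean starting fluorescence two-fold or more over control wells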;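 also: signal is the first read of a kinetic run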
NADH coupling – inhibitors of enzymes used to reach an NAD/NADH endpoint | coupled PK/LDH NADH assays, four targets | IC50, µM (titrated, usually from 10 µM) | 0.02% of 65,000 active | AID 774;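 active = single-dose screening hits from any of four coupled enzyme assays that gave an IC50 when retested across doses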;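 also: the DPM-DC format reads NADH fluorescence rather than 340 nm absorbance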
PMK inhibit – inhibitors of Streptococcus pneumoniae phosphomevalonate kinase | purified PMK, PK/LDH-coupled NADH absorbance 340 nm | inhibition, % at 10 µM | 0.49% of 65,000 active | AID 539;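 active = top-ranked compounds by inhibition in the single 10 µM screen, taking a fixed number of the strongest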
MK inhibit – S. pneumoniae mevalonate kinase inhibition. purified MK, PK/LDH-coupled NADH absorbance 340 nm. inhibition, % at 10 µM. 0.48% of 65,000 active. AID 555;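 active = ranked among the strongest by inhibition in the single 10 µM screen, a fixed top-ranked set picked for dose follow-up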
Abs 340nm – absorbance at 340 nm. compound absorbance at 340 nm, fold over control. fold change at 10 µM. 65,000 tested, under 10 active. AID 708;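 active = at 10 µM dose, initial 340 nm absorbance at least 2 fold that of control wells; inactive = change under 2 fold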;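 also: initial absorbance extrapolated from kinetic A340 decline of NADH oxidation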
DPM-DC inhibit – inhibitors of Streptococcus pneumoniae diphosphomevalonate decarboxylase | calls only at 10 µM | AID 556 | purified DPM-DC, PK/LDH coupled NADH fluorescence | 0.49% of 65,000 active;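 active = the 320 compounds with the highest percent inhibition in the single-dose primary screen, excluding strongly autofluorescent ones, cut at about 32% in these data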;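 also: kinetic rate of NADH fluorescence loss reporting ADP formed by the decarboxylase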
Of the large screens only hits and unclear results are named; the others gave an inactive call. Only some compounds are listed: those with a hit (about 6.8% of all), similar ones and a draw of the others.

c1ccc(-c2nc3cc(Cc4ccc5oc(-c6ccccn6)nc5c4)ccc3o2)nc1	none
c1ccc(-c2nn3c(-c4ccco4)nnc3s2)nc1	none
Cc1cc(C)c(-c2cc(C(F)(F)F)no2)c(=O)[nH]1	Autofluor 339 3.7 (not shown: DPM-DC inhibit)
O=C(c1coc2ccc(O)c(CN3CCOCC3)c12)C1CC1	none
COc1ncnc(OC)c1NC(=O)c1ccc(F)cc1	MK inhibit 63
CC(C)OCCCNc1nc2c([nH]1)c(=O)n(C)c(=O)n2C	none
Cc1c(NC(=O)C2CCN(S(=O)(=O)c3ccccc3)CC2)c(=O)n(-c2ccccc2)n1C	DPM-DC inhibit active
COCC(=O)N(Cc1cc2ccc(C)cc2[nH]c1=O)c1ccc(OC)cc1	none
Cc1occc1C(=O)NC1CCCCCC1	none
CC(C)Cn1nc(NC(=O)C(C)(C)C)c2cc3ccccc3nc21	none
O=c1cc(-c2ccncc2)oc2ccccc12	none
CCc1cc2c3c(c(=O)oc2cc1O)CCCC3	Autofluor 339 2.2 (not shown: DPM-DC inhibit)
COc1ccc2cc3cc(C(=O)NCC4CCCO4)oc3nc2c1 (stereo not given)	Autofluor 339 3.46 (not shown: DPM-DC inhibit)
CCOC(=O)N1CCC(NC(=O)c2cc(C(=O)NC3CCCC3)ccc2CO)CC1	none
CCOc1ccc(N(CC(=O)NC2CCCC(C)C2C)S(=O)(=O)c2c(C)noc2C)cc1 (stereo not given)	DPM-DC inhibit active
O=C(CCCc1c[nH]c2ccccc12)N1CCN(c2ccc(N3CCOCC3)nn2)CC1	Autofluor 339 2.1 (not shown: DPM-DC inhibit)
Cc1ccc2cccc(S(=O)(=O)Nc3ccc4c(c3)OCO4)c2n1	none
O=C(NCc1ccco1)c1cc2ccccc2o1	none
COc1ccc(-c2oc3ncn4nc(Cc5ccccc5)nc4c3c2-c2ccc(OC)cc2)cc1	Autofluor 339 2.37 (not shown: DPM-DC inhibit)
CC1(C)Cc2c(c(-c3ccccc3)nc3[nH][nH]c(=O)c23)CO1	none
CCOc1cccc(-c2nc(C(N)=O)c3[nH]c(=O)n(-c4cccc(Cl)c4)c3n2)c1O	none
COCCn1c(=NC(=O)CSC(C)=O)sc2cc(OC)ccc21	none
O=C(CSc1nnc(COc2ccc3c(c2)CCCC3)o1)Nc1ccc(F)cc1	none
Cc1occc1-c1nnc(SCC(=O)Nc2nccs2)n1CCc1ccccc1	Autofluor 339 2.1
CCS(=O)(=O)N1CCN(Cc2ccccc2OC)CC1	none
CCn1c(=N)c(C(=O)NCc2cccnc2)cc2c(=O)n3cccc(C)c3nc21	Autofluor 339 3.7 (not shown: DPM-DC inhibit)
CC1(C)CC(=O)c2cc(C(=O)N3CCCCC3)c(=O)n(-c3ccc(Cl)cc3)c2C1	none
CCOc1ccccc1Oc1c(C)oc2c(CN3CCN(CCO)CC3)c(O)ccc2c1=O	Autofluor 339 3.9 (not shown: DPM-DC inhibit)
CCOC(=O)c1cc2occc2n1CC(=O)N1CCCc2ccccc21	none
Cc1ccc(C2CC(c3cccs3)n3nc(N)nc3N2)cc1 (stereo not given)	Autofluor 339 2.26 (not shown: DPM-DC inhibit)
COc1ccc(N/C=C(\C#N)c2nc3ccccc3n2C)c(OC)c1	none
COc1cccc(Nc2cc(C)nc3nc(C)nn23)c1	none
CC1(C)Cc2c(C#N)c(N3CCOCC3)nc(-c3ccccc3)c2CO1	Autofluor 339 2.2 (not shown: DPM-DC inhibit)
Cc1ccc(Cl)cc1N1CCN(Cc2nnnn2C2CCCCC2)CC1	PMK inhibit 25.0
CCOC(=O)c1[nH]c2ccc(OC)cc2c1NC(=O)CN1CCC2(CC1)OCCO2	Autofluor 339 3.9 (not shown: DPM-DC inhibit)
COC(=O)c1cc2c(=O)n3ccccc3nc2n(C(C)C)c1=N	Autofluor 339 3.9 (not shown: DPM-DC inhibit)
CCC(=O)N1CCc2cc(S(=O)(=O)CCC(=O)Nc3c(C)n(C)n(-c4ccccc4)c3=O)ccc21	none
COc1ccc2cc(C(=O)NC3CCCCC3)c(=O)oc2c1	Autofluor 339 3.51 (not shown: DPM-DC inhibit)
CCN(CC)CCCN1C(=O)C(=O)/C(=C(/O)c2ccccc2)C1c1ccccn1 (stereo not given)	none
COc1ccccc1S(=O)Cc1ccc(C(=O)NCc2ccccc2Cl)o1 (stereo not given)	none
Oc1ccccc1Cn1c(-c2ccccc2O)nc2ccccc21	Autofluor 339 3.8 (not shown: DPM-DC inhibit)
Cc1ccc2[nH]c(=O)c3cc(C(=O)NCCN4CCN(C)CC4)sc3c2c1	Autofluor 339 2.4 (not shown: DPM-DC inhibit)
CCCCn1c(SCC(=O)Nc2cccc(OC)c2)nc2ccc(N3CCOCC3)cc2c1=O	Autofluor 339 3.13
CCCSc1nc(C)c(CC(=O)O)c(=O)[nH]1	none
COc1ccc(N(C(=O)c2ccc(Br)o2)C2C=CS(=O)(=O)C2)cc1 (stereo not given)	none
Nn1c(COc2cccc(Br)c2)nnc1SCC(=O)N1CCc2ccccc2C1	none
Cc1cc(NC(=O)CCCS(=O)(=O)c2nc(-c3cccs3)cc(C(F)(F)F)n2)no1	Autofluor 339 3.4 (not shown: DPM-DC inhibit)
Cc1ccc2cc3c(nc2c1)N(Cc1ccco1)CC3	Autofluor 339 3.8 (not shown: DPM-DC inhibit)
O=C(Cc1cc(=O)[nH]c(=O)[nH]1)N1CCC(Cc2ccccc2)CC1	none
COc1ccccc1-c1cc(C(F)(F)F)nc(S(=O)(=O)CCCC(=O)Nc2cc(C)on2)n1	Autofluor 339 3.7 (not shown: DPM-DC inhibit)
CCN(CCNC(=O)Cn1c(=O)sc2ccccc21)c1ccccc1	none
O=C(c1cc2nc(-c3ccco3)cc(C(F)(F)F)n2n1)N1CCCCCC1	Autofluor 339 2.2 (not shown: DPM-DC inhibit)
N#CC(c1nc2ccccc2nc1N1CCCC1)S(=O)(=O)c1ccccc1 (stereo not given)	Autofluor 339 2.3 (not shown: DPM-DC inhibit)
CCn1c(CC(C)C)n[nH]c1=S	MK inhibit 44
COCC(=O)NCCNc1nc2ccc(C)cc2cc1C	Autofluor 339 3.5 (not shown: DPM-DC inhibit)
CCN1CCN(C(c2ccccc2OC)c2nnnn2C2CCCCC2)CC1 (stereo not given)	none
Cc1onc(-c2ccccc2)c1C(=O)Nc1ccc2c(C)cc(=O)oc2c1	Autofluor 339 2.2 (not shown: DPM-DC inhibit)
CC(C)COC(=O)Cn1cnc2ccc(Br)cc2c1=O	none
CCOc1ccc2nc(NCCNC(=O)C3CC3)c(C)cc2c1	Autofluor 339 3.8 (not shown: DPM-DC inhibit)
COC(=O)c1[nH]c2ccc(C)cc2c1NC(=O)CN1CCN(C(=O)c2ccccc2)CC1	Autofluor 339 2.85 (not shown: DPM-DC inhibit)
Cc1cc(N2CCOCC2)nc2ccc(NC(=O)CCC(=O)N3CCCC(C)C3)cc12 (stereo not given)	Autofluor 339 4.8 (not shown: DPM-DC inhibit)
CCC1(C)Cc2ccccc2-c2nc(NCCO)n(-c3ccccc3)c(=O)c21 (stereo not given)	Autofluor 339 2.3 (not shown: DPM-DC inhibit)
CCOC(=O)c1c(C)nc2c(C#N)cnn2c1C	Autofluor 339 2.4
CC1N=C2c3ccccc3N=C(SCc3cc(=O)n4ccccc4n3)N2C1=O (stereo not given)	none
O=c1c(-c2ccc(Br)cc2)coc2c(CN3CCOCC3)c(O)ccc12	Autofluor 339 3 (not shown: DPM-DC inhibit)
CCOC(=O)c1sc2nc(NC(=O)C3CC3)sc2c1C	Autofluor 339 2
CC(C)(C)c1csc(N(CCC#N)CCC#N)n1	none
c1ccc(-c2nn3c(Cn4nnc5ccccc54)nnc3s2)cc1	none
